Bioassay records as filed in PubChem.
Most compounds without a hit are left out; they make up all but 2.8% or so of the library.
EWS-Fli inh: blocks EWS/Fli oncoprotein-driven transcription; A673 NR0B1-luciferase reporter, viability-normalised; inhibition, % at 12.6 µM; 0.67% of 350,000 active; AID 651661;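 active = mean inhibition of at least 50% after viability correction, with every replicate also passing that limit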;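 note: firefly luciferase signal divided by Alamar Blue viability fluorescence both relative to DMSO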
TROY signal inh: blocks TROY-dependent signaling in reporter cells. inhibition, % at 10 µM. AID 1347056. Q293 LMP1-TROYcd NF-kB luciferase reporter, 4 h. 0.98% of 360,000 active;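 active = compounds whose plate-normalised and pattern-corrected inhibition of the luciferase reporter signal at the single screening dose is 50% or more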
TWEAK Fn14 block: inhibitors of TWEAK-Fn14 interaction signaling; TWEAK-stimulated Fn14 reporter cells, luciferase luminescence, 8 h; inhibition, % at 10 µM; 2% of 360,000 active; AID 1159606; in the data active = inhibition above about 50%
LGR2 antag: inhibitors of bursicon-induced Drosophila LGR2 receptor cAMP signaling | HEK293 LGR2, CRE-luciferase, bursicon-stimulated, 4 h | inhibition, % at 9.99 µM | 0.35% of 380,000 active;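 active = drop in luminescence signal, shown as inhibition above about 50% in the replicate tests, limit read from the data, passing the limit was not always enough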;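 note: agonist challenge used bursicon conditioned medium at about half maximal strength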
PAX8 reporter: inhibitors of PAX8 transcriptional activity in RMG-I cells; RMG-I TPO-luciferase reporter, SteadyGlo, 24 h; AID 652154; 1.2% of 360,000 active; inhibition, % at 12.6 µM;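 active = mean replicate inhibition at least 60% with every replicate also reaching 60%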;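 note: luciferase light reporting Pax8 driven TPO promoter activity; plate controls were median of neutral control wells for no effect and mitoxantrone controls for full effect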
An asterisk follows results filed as active; . = no result given.

SMILES | EWS-Fli inh | TROY signal inh | TWEAK Fn14 block | LGR2 antag | PAX8 reporter
CC(C)c1ccc(N=c2c([N+](=O)[O-])nn(-c3ccc4c(c3)OCCO4)n2O)cc1 | -1.7 | 17.5 | 35.3 | -19.8 | .
NCC[C@@H]1CC[C@@H](NC(=O)Nc2ccc(F)cc2)[C@@H](CO)O1 | -5.1 | . | . | 4.9 | -0.1
CN1C(=O)c2cc(NC(=O)Nc3ccc(F)cc3)ccc2OC[C@@H]2O[C@@H](CC(=O)NC3CCC3)CC[C@@H]21 | 3.4 | . | . | -3.7 | 49.8
CCOC(=O)c1c(-c2ccc(C)o2)csc1NC(=O)CN1CCCCC1 | 13.3 | 9.2 | 54.3* | 3.7 | 27.6
CC1N(C)c2cc(NC(=O)c3ccco3)ccc2C1(C)C (configuration not stated) | -22.7 | 53.4* | 48.9 | 28.1 | .
C[C@@H]1CN([C@@H](C)CO)C(=O)c2cc(N(C)C)ccc2O[C@@H]1CN(C)Cc1ccc(C(=O)Nc2ccccc2N)cc1 | 82.0* | . | . | . | 45.6
O=c1c2ccccc2cnn1-c1nc2ccccc2[nH]1 | 91.4* | 89.4* | 97.2* | 100.4* | 113.5*
COc1ccc2c(c1)CC/C(=C\c1ccc(OC)c(Cn3nc(C)cc3C)c1)C2=O | . | 31.0 | 30.3 | . | 2.4
Cc1ccc2c(c1)S/C(=C/c1ccc[n+](C)c1)N2CCO | 19.5 | -8.6 | 4.3 | 35.5 | 48.9
COc1ccc(-c2cc3nc(C)cc(N)n3n2)cc1 | . | 10.0 | 60.2* | . | 19.9
O=C1[C@@H]2Cc3ccccc3CN2C(=O)N1c1cccc(F)c1 | . | 62.1* | 33.8 | . | .
CC(=O)N(C)C[C@@H]1Oc2cc(C#Cc3ccccc3F)ccc2S(=O)(=O)N([C@H](C)CO)C[C@@H]1C | -3.8 | . | . | 4.5 | .
O=C(NCCc1cn2ccccc2n1)c1cc(COc2ccc3ncccc3c2)on1 | -14.3 | 40.7 | 66.2* | 20.0 | 24.9
CC(C)c1nnc(NC(=O)c2nc(S(=O)(=O)Cc3ccccc3)ncc2Cl)s1 | 63.7* | 32.4 | 93.7* | 6.7 | 16.7
C[C@@H]1CCCCO[C@H](CN(C)Cc2ccc(C(F)(F)F)cc2)[C@H](C)CN([C@@H](C)CO)C(=O)c2cc(NS(=O)(=O)c3ccc(F)cc3)ccc2O1 | 4.0 | . | . | 24.7 | 82.7*
COc1cc(C(c2c(C)[nH][nH]c2=O)c2c(C)[nH][nH]c2=O)ccc1OCc1ccc([N+](=O)[O-])cc1 | . | -29.0 | 7.5 | . | .
COc1ccccc1S(=O)(=O)N(C)C[C@H]1OCc2ccccc2-c2c(n(C)c3ccccc23)C(=O)N([C@H](C)CO)C[C@@H]1C | 19.2 | . | . | -1.2 | 61.9*
C[C@@H]1CN([C@@H](C)CO)S(=O)(=O)c2ccc(C#C[C@@H](C)O)cc2O[C@@H]1CN(C)Cc1ccc(-c2ccccc2)cc1 | 11.3 | . | . | 12.1 | 77.0*
C[C@H]1CN([C@@H](C)CO)C(=O)c2ccccc2-c2ccccc2CO[C@H]1CN(C)C(=O)c1ccc(F)cc1 | -11.7 | . | . | 12.9 | -12.7
Cc1ccc(C(=O)CCS(=O)(=O)c2ccc(F)cc2)cc1 | . | 2.8 | 3.7 | 4.4 | 10.6
COc1ccc2c3c([nH]c2c1)[C@@H](CO)N(C(=O)C1CCCC1)CC31CN(S(C)(=O)=O)C1 | -0.2 | . | . | 10.0 | 12.4
COC(=O)c1cc(C)nc2c1C(=O)C(=O)C=C2N1CCOCC1 | 73.5* | 43.2 | 103.2* | 59.7* | 105.7*
Cc1noc(C)c1NC(=O)N(C)C[C@@H]1OCCCC[C@H](C)Oc2ccc(NC(=O)Cc3ccccc3)cc2C(=O)N([C@@H](C)CO)C[C@H]1C | 4.5 | . | . | -29.2 | .
O=C(Nc1ccc2ccccc2c1)c1ccccc1O | 26.1 | 58.9* | 90.2* | 76.2* | -13.6
C/C(=N\NC(=O)C1(C)CC1(Br)Br)c1cccc(NC(=O)c2ccc(C)o2)c1 (configuration not stated) | . | 16.2 | 55.7* | 1.8 | -19.7
SMILES | EWS-Fli inh | TROY signal inh | TWEAK Fn14 block | LGR2 antag | PAX8 reporter
CCCCNC(=S)Nc1ccc(Cl)cc1 | 78.4* | -29.9 | 3.4 | 11.0 | -28.6
COc1ccc2[nH]c(=O)c(CN(CCO)S(=O)(=O)c3ccc(C)cc3)cc2c1 | 6.0 | -7.4 | 7.2 | -4.5 | 10.6
C[C@H]1CN([C@@H](C)CO)C(=O)c2cccc(NC(=O)c3nc4ccccc4s3)c2O[C@@H]1CN(C)C(=O)Nc1ccc2c(c1)OCO2 | 3.8 | . | . | 10.1 | .
COc1ccc2nc(NC(=O)c3ccco3)sc2c1 | 26.5 | 35.4 | 80.7* | 81.3* | -43.9
CO[C@H]1CN(C)C(=O)c2ccc(NC(=O)Nc3cc(F)ccc3F)cc2OC[C@H](C)N(C)C[C@@H]1C | -1.6 | . | . | -2.2 | -5.2
CC(=O)c1cccc(NC(=O)N2CCCC2C(=O)Nc2cccc(C)c2)c1 (configuration not stated) | . | 11.9 | 65.8* | . | .
C[C@@H]1CN([C@@H](C)CO)C(=O)c2cccc(NS(=O)(=O)c3ccc(Cl)cc3)c2O[C@@H]1CN(C)C(=O)Nc1ccc2c(c1)OCO2 | -10.7 | . | . | -3.5 | 17.8
CCc1ccc(-c2nc(C(N)=O)c3[nH]c(=O)n(-c4ccccc4OC)c3n2)cc1 | 62.7* | 19.4 | 21.8 | . | 3.3
C/C=C(\C)C(=O)OC1[C@H](OC(C)=O)C2(CO)C(CC1(C)C)C1=CCC3C4(C)CCC(O[C@@H]5O[C@H](C(=O)O)[C@@H](O[C@@H]6O[C@H](CO)[C@@H](O)[C@H](O)[C@H]6O)[C@H](O)[C@H]5O[C@H]5O[C@H](CO)[C@@H](O)[C@H](O)[C@H]5O)[C@](C)(CO)C4CCC3(C)[C@]1(C)C[C@H]2O (some centres not stated) | . | 87.1* | 15.5 | . | .
O=C(Nc1cccc(F)c1)N1CCCCN2[C@@H](CO)[C@@H](c3ccc(-c4ccccc4F)cc3)[C@@H]2C1 | 42.5 | . | . | 12.4 | 113.7*
C[C@@H]1CCCCO[C@H](CN(C)CC2CC2)[C@H](C)CN([C@@H](C)CO)C(=O)c2cc(NS(C)(=O)=O)ccc2O1 | . | . | . | 2.7 | 2.9
CCNC(=O)c1cc2c(c(-c3cccc(-c4cccc(F)c4)c3)n1)[C@H](CCO)N([S@@](=O)C(C)(C)C)C2 | 24.2 | . | . | -9.5 | 23.6
C[C@H](CO)N1C[C@H](C)[C@@H](CN(C)Cc2ccc(Cl)c(Cl)c2)Oc2ccc(NC(=O)CCN3CCOCC3)cc2CC1=O | -5.0 | . | . | 18.4 | 3.5
CCCCCCc1cc2cc(C(=O)Nc3cccc(OC)c3)c(=O)oc2cc1O | . | 35.7 | 59.1* | 31.8 | -12.2
COC(=O)c1ccc(COc2cccc3c2CCN(Cc2ccccc2)C3=O)o1 | . | 28.1 | 35.0 | 11.2 | 2.2
O=C(N/N=C/c1c[nH]c2ccccc12)c1cc(-c2ccc(-c3ccccc3)cc2)n[nH]1 | . | 8.5 | 66.8* | . | .
COc1ccc(C(CNC(=O)Cc2cc(OC)c(OC)c(OC)c2)N2CCCC2)cc1 (configuration not stated) | . | -4.4 | 14.3 | . | .
Cc1ccc(S(=O)(=O)c2c(N)n(CCCO)c3nc4ccccc4nc23)cc1 | . | 64.2* | 27.7 | . | .
O=C(CN1CCOCC1)N[C@@H]1CC[C@H](CCn2cc(C3CC3)nn2)O[C@H]1CO | -1.4 | . | . | -0.1 | -4.4
N#Cc1cccc(-c2ccc(C3[C@@H]4CN(C(=O)c5ccc6c(c5)OCO6)C[C@H]3N4)cc2)c1 (some centres not stated) | -4.9 | . | . | -18.1 | 6.0
CCOC(=O)CCC(=O)Nc1ncnc2c1C(c1ccccc1)c1c(ccc3ccccc13)O2 (configuration not stated) | -9.0 | 11.7 | 27.1 | 25.1 | 7.2
Cc1ccn2cc(C(=O)Nc3ccc4c(c3)OCCO4)nc2c1 | . | 49.0 | 62.2* | . | .
